Bioassay records: PubChem, several laboratories
TLR9-MyD88 block: blocks human TLR9 binding to MyD88 | hit rate 0.21% among 340,000 | CHO BLA complementation TLR9-MyD88, CCF4 FRET ratio | Q9NR96+Q99836 | inhibition, % at 4.98 µM | AID 504734;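 active means inhibition above the mean over all tested compounds plus 3 SD, cut at about 21% in these data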;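 further: 0% = DMSO only wells and 100% = clavulanate BLA inhibitor control wells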
TLR4-MyD88 BLA: inhibitors of human TLR4-MyD88 binding | HeLa CL3-4 TLR4/MyD88 BLA complementation, FRET ratio | inhibition, % at 8.4 µM | hit rate 0.18% among 200,000 | AID 861; in the data active means inhibition above about 25%;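 further: 0% = vehicle and 100% = reference inhibitor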
Target sequence (O00206 whole entry, looked up): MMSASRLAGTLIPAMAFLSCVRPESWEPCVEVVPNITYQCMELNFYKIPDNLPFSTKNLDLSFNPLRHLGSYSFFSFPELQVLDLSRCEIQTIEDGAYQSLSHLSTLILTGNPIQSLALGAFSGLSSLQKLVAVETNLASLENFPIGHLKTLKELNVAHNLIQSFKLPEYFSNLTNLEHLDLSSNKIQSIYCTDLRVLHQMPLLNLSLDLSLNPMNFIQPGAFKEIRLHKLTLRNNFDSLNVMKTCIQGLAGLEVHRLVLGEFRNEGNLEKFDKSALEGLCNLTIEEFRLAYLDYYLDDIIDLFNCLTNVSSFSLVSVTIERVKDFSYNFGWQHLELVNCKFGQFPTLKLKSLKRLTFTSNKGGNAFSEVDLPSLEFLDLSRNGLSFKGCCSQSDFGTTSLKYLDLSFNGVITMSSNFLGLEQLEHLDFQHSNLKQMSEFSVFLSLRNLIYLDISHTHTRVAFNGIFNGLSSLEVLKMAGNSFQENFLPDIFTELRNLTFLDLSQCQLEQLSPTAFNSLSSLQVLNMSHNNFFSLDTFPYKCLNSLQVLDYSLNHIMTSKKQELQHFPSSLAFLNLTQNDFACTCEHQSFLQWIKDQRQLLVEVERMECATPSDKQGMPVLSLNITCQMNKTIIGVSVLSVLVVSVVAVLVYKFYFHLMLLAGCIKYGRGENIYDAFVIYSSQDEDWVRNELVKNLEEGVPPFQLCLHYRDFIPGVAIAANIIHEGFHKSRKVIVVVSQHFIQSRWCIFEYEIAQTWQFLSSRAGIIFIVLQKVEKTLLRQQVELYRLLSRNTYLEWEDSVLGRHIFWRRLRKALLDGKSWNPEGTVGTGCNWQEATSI
Target sequence (Q99836 whole entry, looked up): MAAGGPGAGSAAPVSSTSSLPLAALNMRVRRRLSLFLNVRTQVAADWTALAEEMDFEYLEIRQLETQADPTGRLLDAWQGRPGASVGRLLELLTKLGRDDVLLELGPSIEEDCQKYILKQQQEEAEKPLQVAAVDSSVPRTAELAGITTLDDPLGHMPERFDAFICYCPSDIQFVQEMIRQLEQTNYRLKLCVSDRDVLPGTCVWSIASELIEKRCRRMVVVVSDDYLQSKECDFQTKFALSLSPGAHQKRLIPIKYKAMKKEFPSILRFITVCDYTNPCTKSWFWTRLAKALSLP
HSF1 inhib: HSF1 inhibition; NIH3T3-HGL HSE-luciferase, MG132-induced, luminescence 8 h; hits give low values; activity change, negative = inhibition, % at 7.5 µM (by protocol); hit rate 0.77% among 300,000; AID 2098;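 active means more than half of replicate wells show activity change below -50%, luminescence cut by over half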;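 further: luciferase reports HSF-1 transcriptional activity via heat shock element; 0% = median of DMSO wells and -100% = zero luminescence signal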
HSF-1 act: increases HSF-1 driven luciferase reporter signal; NIH3T3-HGL HSF-1 luciferase reporter, MG132, 8 h; 100% = twice DMSO control signal; activation, % at 9 µM; hit rate 1.7% among 300,000; AID 504408;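 active means mean replicate activation of at least 50% with a set share of replicates each reaching 50%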;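 further: 0% = median of the neutral control wells and 100% = twice that signal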
NOD2 RIPK2 PPI: NOD2-RIPK2 protein interaction inhibition; O43353; CHO BLA complementation NOD2-RIPK2, CCF4 ratio; inhibition, % at 4.98 µM; hit rate 0.38% among 360,000; in the data active means inhibition above about 21%;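 further: 0% = vehicle only and 100% = reference blocker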
* marks the source's active call; other numbers are inactive results; / = no result given. In the library only some 2.4% were active in any assay of this set; here they are far more common.

SMILES	TLR9-MyD88 block	TLR4-MyD88 BLA	HSF1 inhib	HSF-1 act	NOD2 RIPK2 PPI
CC(C)Cn1c(SC(C)C(=O)NCC2CCCO2)nc2ccc(Cl)cc2c1=O (centres undefined)	7	/	/	/	-6
Cc1cc(C)cc(C(=O)NC(=S)Nc2ccc3c(c2)OCCO3)c1	-1	3	71	122*	0
O=C(O)CCC(=O)NCCn1c(-c2ccccc2)csc1=Nc1ccccc1	-7	-3	29	69*	-13
c1ccc2c(Nc3nc(N4CCOCC4)c4ccccc4n3)cccc2c1	4	3	-11	20	13
O=C(/C=C/c1ccc(F)cc1)c1cc(Br)ccc1O	7	/	8	12	-3
CCOc1ccc(OCCCC(=O)N2CCN(S(=O)(=O)c3ccccc3C#N)CC2)cc1	-15	/	/	/	2
Cc1cccc(/C(N)=N/OC(=O)c2ccoc2C)c1	2	/	34	85*	-1
COc1ccc(Cl)cc1NC(=O)CCc1nc(-c2ccccc2F)no1	-5	-12	57	69*	-1
CC(C)c1onc(C(=O)NCCc2ccccc2)c1[N+](=O)[O-]	4	-13	11	61*	8
Cc1ccc(NC(=O)C2CCCCC2)c(O)c1	/	-9	0	3	/
Cc1ccc2cccnc2c1NC(=S)NC(=O)c1ccccc1	-2	-6	122	137*	0
Cc1ccc(CNC(=O)c2ccc3nc4[nH]c5ccccc5c4nc3c2)cc1	/	8	-76*	-77	/
Cc1ccc2c(C(=O)CSc3ccccc3)c(C)[nH]c2c1	2	-10	24	55*	0
CC(C)(C)c1cc(C(=O)NCc2cc(F)cc3c2OCOC3)n(Cc2ccccc2)n1	8	/	42	56*	-12
CC(=O)Nc1ccc(NC(=O)COc2ccc(Br)cc2C)cc1	13	-2	4	17	-7
O=C(O)c1cc(-c2c[nH]c3ccccc23)nc2ccc3ccccc3c12	6	10	-68*	-75	-7
C=CCn1c(SCC(=O)N2CCOCC2)nnc1C(C)NC(=O)c1ccccc1 (centres undefined)	5	/	0	-14	-2
CSc1cnn(CCC#N)c(=O)n1	/	/	/	/	8
CCc1cc(C(c2ccc(F)cc2)N2CCOCC2)c(NC(=O)c2ccccc2)s1 (centres undefined)	3	1	35	63*	10
C(=N\Nc1nc2ccccc2[nH]1)/c1ccc2c(c1)OCCO2	2	/	49	71*	-6
Nc1nn(-c2cccc(F)n2)cc1-c1ccccc1	-6	-13	39	62*	-1
Cc1nn(C)c(C)c1/C=N/NC(=O)C(C)(C)Oc1ccc(Cl)cc1	8	5	-4	1	-11
Cc1sc2nc(CSc3ccc([N+](=O)[O-])cc3)[nH]c(=O)c2c1C	/	-4	15	28	/
Cn1cc([N+](=O)[O-])c(C(=O)Nc2ccc(-c3nc4ccccc4o3)cc2)n1	-6	/	281	285*	-3
CCOC(=O)C1(C)CCN1C(=O)c1ccccc1C(F)(F)F (centres undefined)	/	/	/	/	-7
SMILES	TLR9-MyD88 block	TLR4-MyD88 BLA	HSF1 inhib	HSF-1 act	NOD2 RIPK2 PPI
N#CC1=C(N)Oc2c(O)cc3ccccc3c2C1c1ccsc1 (centres undefined)	8	-8	42	71*	-12
COCCNC(=O)CCSc1nc(-c2ccc(OC)cc2)cc(C(F)(F)F)n1	-3	-5	2	-9	5
O=C(CN1CCN(Cc2ccccc2)C1=O)NCc1ccc(Cl)cc1	-8	5	-2	-1	0
COc1ccc(CCNC(=O)C2c3ccccc3C(=O)N2CCC(C)C)cc1OC (centres undefined)	5	/	12	12	-5
Cc1ccc(CNC(=O)CSc2c3c(nc4cc(Cl)ccc24)CCCC3)o1	-9	-3	44	65*	2
Cc1cc(NC(=O)CSc2nnc(C)n2C)no1	-1	/	-59*	-68	1
Nc1nc2nn(-c3ccccc3)nc2c(=O)[nH]1	-4	/	21	55*	-13
Cc1cccc(NC(=O)COc2ccc(Br)cc2/C=N/O)c1	3	5	65	107*	8
CCOc1ccc2ccccc2c1C1NC(=O)N(C)C(C)=C1C(=O)OCCOC (centres undefined)	8	/	13	12	-13
Cc1ccc(/C=N\NC(=O)Cc2noc3ccccc23)cc1	10	/	-87*	-89	7
O=C(COc1ccc(Cl)cc1)NCCN1CCCC1	-11	/	1	0	-8
CC1CCN(C(=O)CSc2nc3ccccc3s2)CC1	4	0	30	54*	-1
CCOc1ccccc1Nc1nnc(SCc2nnc(-c3cc(OC)c(OC)c(OC)c3)o2)s1	4	-9	-74*	-81	1
CC(Sc1ccc(Cl)cc1)C(=O)NNC(=O)c1csc(N2CCOCC2)n1 (centres undefined)	4	/	-1	-4	5
CCCCN(C(=O)CSCC(=O)Nc1ccc(OC)cc1)c1c(N)n(CC(C)C)c(=O)[nH]c1=O	-2	/	/	/	-8
Nc1nc2c(ncn2-c2ccccc2)c(=O)[nH]1	3	/	/	/	-15
CCN(CC)S(=O)(=O)c1ccc(C(=O)OCC(=O)N2CCOCC2)cc1	-16	/	-4	3	-3
CC(C)(C)NC(=O)C(c1ccncc1)N(Cc1ccc(F)cc1)C(=O)c1ccc(-c2ccccc2)[nH]1 (centres undefined)	0	4	90	87*	4
Cc1cc(C)c(O)c(-c2cc(C(=O)Nc3cccnc3)[nH]n2)c1	4	/	1	2	0
Cc1ccc(C(=O)Nc2ccccc2Sc2ccccc2)cc1	-12	-10	36	57*	-2
CC1(C(=O)Nc2ccc3c(c2)OCCO3)CCN1C(=O)c1cccc(F)c1 (centres undefined)	/	/	/	/	1
O=C(Nc1ccc(-c2nc3ncccc3o2)cc1)c1ccc([N+](=O)[O-])o1	-3	/	104	151*	-12
COc1cc2c(cc1OC)C(c1cc(OC)c(OC)c(OC)c1)C1(O)C(=O)OCC1(O)C2 (centres undefined)	2	/	/	/	-4
COc1ccccc1C(=O)N1CCN(C(=O)c2oc3c(C)c(C)ccc3c2C)CC1	-14	/	/	/	-9
CCc1nc(SCC(=O)NCCc2ccc(OC)c(OC)c2)c2c(=O)n(C)c(=O)n(C)c2n1	-1	/	-78*	-83	0
Cc1ccc(N2C(=O)Nc3ccccc3S2(=O)=O)cc1Cl	3	/	-2	26	6
CC(Oc1ccc(Cl)cc1Cl)c1nc(-c2ccccn2)no1 (centres undefined)	6	-13	53	76*	-3
O=C(/C=C/c1ccccc1)c1cc(Br)ccc(=O)c1O	3	10	72	91*	-1
CCOC(=O)c1c(C)[nH]c(C)c1S(=O)(=O)N1CCCCC1	2	/	25	57*	-2
